Mean motility score data for 24 compounds are collected here from the supplement of paper PMC10503962.

For this experiment, the system named is Trichuris muris adult worms. The experiment can be described thus: mean motility score (Paragon pixel variance) of adult worms (arbitrary units); higher = more motile worms, i.e. less anthelmintic effect; extreme values may be limits of the assay. Conditions: 100 µM; 24 h. As for the experimental part:
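Primary ex vivo screen of 409 approved drugs against adult Trichuris muris worms: one worm per well in RPMI-1640 with penicillin/streptomycin, 100 µM drug in 1% DMSO, 37 °C, 5% CO2 for 24 h. Motility was recorded with INVAPP (200-frame movies) and scored with the Paragon pixel-variance algorithm. Values are means of triplicate wells run on three occasions; levamisole was the positive control and DMSO the negative control.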
As to `C#CCN(C)[C@H](C)Cc1ccccc1.Cl` [selegiline hydrochloride], the mean motility score turned out to be 2950.

Compound `CC(C)N(CCC(C(N)=O)(c1ccccc1)c1ccccn1)C(C)C` (centres undefined) [disopyramide] came in with a mean motility score of 1630. With `CN(C)C(=O)Oc1cc(OC(=O)N(C)C)cc(C(O)CNC(C)(C)C)c1.Cl` (centres undefined) [bambuterol hydrochloride] the figure was 1410. Under `CC[C@@H](CO)NC(=O)[C@@H]1C=C2c3cccc4[nH]cc(c34)C[C@H]2N(C)C1.O=C(O)/C=C\C(=O)O` [methylergonovine maleate] stands 2650; under `C=CCN1CC[C@]23c4c5ccc(O)c4O[C@H]2C(=O)CC[C@@]3(O)[C@H]1C5.Cl` [naloxone hydrochloride], 3870; under `[O-][n+]1ccccc1S` [pyrithione], 3120. With `Cl.O=C(CCCN1CCC(n2c(=O)[nH]c3ccccc32)CC1)c1ccc(F)cc1` [benperidol hydrochloride] the figure was 3960; with `O=C1CC[C@@]2(O)[C@H]3Cc4ccc(O)c5c4[C@@]2(CCN3CC2CC2)[C@H]1O5` [naltrexone], 3530; with `COc1ccc(CCN2CCC(Nc3nc4ccccc4n3Cc3ccc(F)cc3)CC2)cc1` [astemizole], 0. With `CN(C)C(=O)Oc1ccc[n+](C)c1.[I-]` [pyridostigmine iodide], the mean motility score was determined as 2610. With `C[N+](C)(C)CCCCCCCCCC[N+](C)(C)C.[Br-].[Br-]` [decamethonium bromide] the figure was 2280; with `CCOP(=O)(OCC)Oc1ccc([N+](=O)[O-])cc1` [paraoxon], 0; with `CN(C)C(=O)Oc1cccc([N+](C)(C)C)c1.COS(=O)(=O)[O-]` [neostigmine methylsulfate], 1600. Under `COc1cc2c(c(OC)c1OC)-c1ccc(OC)c(=O)cc1[C@@H](NC(C)=O)CC2` [colchicine] stands 1420. With `CN1C[C@H](C(=O)N[C@]2(C)O[C@@]3(O)[C@@H]4CCCN4C(=O)[C@H](Cc4ccccc4)N3C2=O)CC2c3cccc4[nH]cc(c34)C[C@H]21.CS(=O)(=O)O` (some centres undefined) [dihydroergotamine methanesulfonate] the figure was 1730. For `N[C@@H](Cc1cc(Br)c(O)c(Br)c1)C(=O)O` [3,5 dibromotyrosine], the mean motility score is 3040. For `COc1ccc(C(CN(C)C)C2(O)CCCCC2)cc1.Cl` (centres undefined) [venlafaxine hydrochloride], the mean motility score was determined as 1570. Under `CC(C)C[C@H]1C(=O)N2CCC[C@H]2[C@]2(O)O[C@](NC(=O)C3C=C4c5cccc6[nH]c(Br)c(c56)C[C@H]4N(C)C3)(C(C)C)C(=O)N12.CS(=O)(=O)O` (some centres undefined) [bromocriptine methanesulfonate] stands 2300; under `COc1cc([C@@H]2c3cc4c(cc3[C@H](O)[C@H]3COC(=O)[C@H]23)OCO4)cc(OC)c1OC` [podofilox], 3650. With `CNC(=O)Oc1ccc2c(c1)[C@]1(C)CCN(C)[C@@H]1N2C` [physostigmine] the figure was 3170; with `CCCN1C[C@H](CSC)C[C@@H]2c3cccc4[nH]cc(c34)C[C@H]21.CS(=O)(=O)O` [pergolide mesylate], 3150. `C[C@H](N)[C@H](O)c1ccc(O)c(O)c1` [levonordefrin] had a mean motility score of 2110. With `CC[C@H]1[C@H]2CC3[C@@H]4N(C)c5ccccc5[C@]45C[C@H]([C@@H]2C5O)N3[C@@H]1O` (some centres undefined) [ajmaline] the figure was 1790; with `C#C[C@]1(O)CC[C@H]2[C@@H]3CCC4=CC(=O)CC[C@]4(C)[C@H]3CC[C@@]21C` [ethisterone], 1590.
